According to PubChem BioAssay (NCATS):
Results filed as inconclusive are left out. Calls of active or inactive are those of the source. Unless noted, how the calls were made is not given here.

Tests used:
[1] = qHTS profiling of the MIPE4 collection as inhibitors of Plasmodium falciparum (3D7) proliferation (AID 743344);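 further: scaled between DMSO vehicle wells and 0.29 µM artemisinin as full inhibition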; settings: P. falciparum 3D7 in erythrocytes, SYBR Green DNA fluorescence, 72 h; at 28.5 µM unless noted
Summary of the method: (§1)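 Erythrocytes infected with P. falciparum (0.3% parasitemia, 2.5% hematocrit) incubated with compounds 72 h at 37 C, 5% CO2. Lysis with saponin/Triton buffer containing SYBR Green I, overnight at room temperature in the dark; DNA fluorescence (485/535 nm) normalised to 0.29 uM artemisinin and DMSO.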

[2] = qHTS profiling of the MIPE4 collection as inhibitors of Plasmodium falciparum (DD2) proliferation (AID 743345); settings: P. falciparum Dd2 in erythrocytes, SYBR Green DNA, 72 h; at 28.5 µM unless noted
Summary of the method: as §1

[3] = qHTS profiling of the MIPE4 collection as inhibitors of Plasmodium falciparum (DD2) proliferation (Rep 2) (AID 743346); settings: P. falciparum Dd2 in erythrocytes, SYBR Green DNA, 72 h; at 28.5 µM unless noted
Summary of the method: as §1

[4] = High-throughput drug toxicity screening in the BPDCN cell line Gen2.2 (AID 1224824); settings: Gen2.2 BPDCN cells; at 45.8 µM (top of the series) unless noted;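 further: cells exposed to compounds for 48 h before reading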
Summary of the method: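 Readout is ATP luminescence from Gen2.2 cells after two days of drug exposure in serum-containing medium at 37 °C. Values express percent activity, with vehicle defining full signal and 9.2 uM bortezomib defining zero.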

[5] = High-throughput drug toxicity screening in the BPDCN cell line Cal-1 (AID 1224825); settings: Cal-1 BPDCN cell viability, qHTS; at 45.8 µM (top of the series) unless noted
Summary of the method: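 Cal-1 cells, 500 per well in phenol-red-free RPMI with 10% FBS, exposed to compounds for 48 hours at 37C, 5% CO2. Viability read by CellTiter-Glo luminescence; percent activity normalized to DMSO (100%) and 9.2 uM bortezomib final (0%).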

[6] = qHTS assay for measurement of the activity of small molecule inhibitors on Zika virus induced Caspase-3 activity in human iPSC derived neural progenitor cells (hNPCs) (AID 1224857; active means well fitted curve in the direction sought with a large enough effect; an effect the other way counts as inactive or inconclusive; further: nearly all actives have a fitted effect of over 65% in size; further: potency means the concentration at half of the fitted maximal effect)
Summary of the method: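 hNPCs seeded 350 cells/well, cultured 16–20 h; compounds added 1 h before ZIKV (2 FFU/cell), 37 C 6 h. Caspase-Glo 3/7 luminescence after 30 min RT; % inhibition from induction scaled to uninfected (0%) and infected (100%) wells.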

[7] = qHTS Screen of the MIPE 4.0 Collection Against Ewings Sarcoma (EW8) (AID 1259255; active means well fitted curve in the direction sought with a large enough effect; an effect the other way counts as inactive or inconclusive; further: nearly all actives have a fitted effect of over 35% in size; further: potency means the concentration at half of the fitted maximal effect;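 on viability: 100% = DMSO-treated cells and 0% = medium-only wells without cells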)
Summary of the method: (§2)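 Viability screen: 48 h incubation at 37C, 95% humidity, 5% CO2 with serially titrated compound, followed by CellTiter-Glo readout.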

[8] = qHTS Screen of the MIPE 4.0 Collection Against Ewings Sarcoma (TC32) (AID 1259256; active means well fitted curve in the direction sought with a large enough effect; an effect the other way counts as inactive or inconclusive; further: nearly all actives have a fitted effect of over 45% in size; further: potency means the concentration at half of the fitted maximal effect)
Summary of the method: as §2

[9] = qHTS profiling of the MIPE4 collection as inhibitors of Plasmodium falciparum (HB3) proliferation (AID 743347);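 further: plate controls were DMSO vehicle wells for no effect and artemisinin wells for full effect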; settings: P. falciparum HB3 in erythrocytes, SYBR Green DNA, 72 h; at 28.5 µM unless noted
Summary of the method: as §1

[10] = qHTS Screen of the MIPE 4.0 Collection Against Ewings Sarcoma (RDES) (AID 1259252; active means well fitted curve in the direction sought with a large enough effect; an effect the other way counts as inactive or inconclusive; further: nearly all actives have a fitted effect of over 35% in size; further: potency means the concentration at half of the fitted maximal effect)
Summary of the method: as §2

[11] = qHTS Screen of the MIPE 4.0 Collection Against Ewings Sarcoma (TC71) (AID 1259253; active means well fitted curve in the direction sought with a large enough effect; an effect the other way counts as inactive or inconclusive; further: nearly all actives have a fitted effect of over 40% in size; further: potency means the concentration at half of the fitted maximal effect)
Summary of the method: as §2

[12] = qHTS assay to identify small molecule inhibitors of chordoma cells - UCH-2 (AID 1259356; active means well fitted curve in the direction sought with a large enough effect; an effect the other way counts as inactive or inconclusive; further: on the % scale 0 is the no-effect control and ±100 the full control effect)
[13] = qHTS profiling for inhibitors of Plasmodium falciparum (HB3) proliferation (AID 743324; active means well fitted curve in the direction sought with a large enough effect; an effect the other way counts as inactive or inconclusive;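 further: 100% = DMSO vehicle wells and 0% = artemisinin-treated control wells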); settings: Plasmodium falciparum HB3 blood-stage proliferation; at 28.7 µM (top of the series) unless noted
Summary of the method: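 P. falciparum HB3 grown in erythrocytes (0.3% parasitemia, 2.5% hematocrit final) with compound for 72 h at 37 C, 5% CO2. Parasite DNA detected by SYBR Green after saponin/triton lysis overnight; normalized to 0.29 uM artemisinin and DMSO.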

[14] = qHTS assay for measurement of the activity of small molecule inhibitors on Zika virus induced Caspase-3 activity in human astrocytoma cells (AID 1224859; active means well fitted curve in the direction sought with a large enough effect; an effect the other way counts as inactive or inconclusive;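 further: plate controls were ZIKV-infected untreated cells for no effect and uninfected cells for full effect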)
Summary of the method: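 Luminescence read-out (Caspase-Glo 3/7, 30 min RT) of caspase activity in SNB-19 cells infected 6 h with ZIKV, 2 FFU/cell, after 1 h compound pretreatment; % inhibition from induction normalised to uninfected (0%) and infected (100%) wells.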

[15] = Identifying Small Molecule Inhibitors of Pancreatic Cancer Stem Cells (A2780, Spheroid) (AID 1259357; active means well fitted curve in the direction sought with a large enough effect; an effect the other way counts as inactive or inconclusive;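 further: spheroids pre-formed over 14 days in stem cell medium on hydrogel; compound exposure lasted 48 h before the ATP luminescence read; 100% = DMSO treated cells and 0% = wells without cells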); settings: Potency: A2780 spheroid viability
Summary of the method: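 Pre-formed 14-day tumor spheroids or adherent cells dosed and incubated 48 h, 37C, 5% CO2. Viability assessed by CellTiter-Glo.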

[16] = P-glycoprotein substrates identified in KB-3-1 adenocarcinoma cell line, qHTS therapeutic library screen (AID 1346986; active means well fitted curve in the direction sought with a large enough effect; an effect the other way counts as inactive or inconclusive; further: nearly all actives have a fitted effect of over 60% in size)
Summary of the method: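 Compounds were tested in dose-response against KB-3-1 and KB-8-5-11 cells at 37 degree C for 72 h, and viability was measured by luminescence. AC50 values came from curve fitting with class-based activity calls.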

Row | Structure (SMILES) | parasite growth, % of DMSO control [1] [%] | parasite growth remaining, % of DMSO control (lower = more inhibition) [2] [%] | parasite growth, % of control (lower = inhibition) [3] [%] | cell viability, % of control (lower = more cytotoxic) [4] [%] | viability (% of control) [5] [%] | Potency [6] | Potency [7] | Potency [8] | growth, % of control [9] [%] | Potency [10] | Potency [11] | outcome [12] | remaining proliferation (% of control), lower = more inhibition [13] [%] | Potency [14] | Potency [15] | Potency [16]
1 | NC(=O)c1nnn(Cc2cc(Cl)c(C(=O)c3ccc(Cl)cc3)c(Cl)c2)c1N | 23.3 | 33.4 | 37 | 390 | 45.1 | inactive | 26.4 µM (active) | 20.9 µM (active) |  |  |  |  |  |  |  | 
2 | CC(C)(F)C[C@H](N[C@@H](c1ccc(-c2ccc(S(C)(=O)=O)cc2)cc1)C(F)(F)F)C(=O)NC1(C#N)CC1 | 56.4 | 64.3 | 61 | 153 | 99.1 | inactive | 16.6 µM (active) | 18.7 µM (active) | 68.4 | 18.7 µM (active) |  |  |  |  |  | 
3 | N#Cc1c(N(CC(=O)O)CC(=O)O)sc(C(=O)O)c1CC(=O)O | 86.7 | 91.9 | 139 | 5.77 | 9.17 | inactive | inactive |  |  | inactive | inactive | inactive |  |  |  | 
4 | CC(C)(OCc1nn(Cc2ccccc2)c2ccccc12)C(=O)O | 95.1 | 101 | 96.9 | 148 | 109 | inactive | inactive |  | 104 |  | 7.43 µM (active) |  |  |  |  | 
5 | CC(=O)OCC(=O)[C@@]1(O)CC[C@H]2[C@@H]3CCC4=CC(=O)C=C[C@]4(C)[C@@H]3[C@@H](O)C[C@@]21C | 77.8 | 102 | 81.3 | 165 | 58.1 | inactive | inactive |  | 80.7 | inactive |  |  |  |  |  | 
6 | N[C@@H](CC(=O)N1CCn2c(nnc2C(F)(F)F)C1)Cc1cc(F)c(F)cc1F | 94.7 | 104 | 84.5 | 162 | 111 | inactive | 18.7 µM (active) | 23.5 µM (active) | 104 |  | 16.6 µM (active) |  |  |  |  | 
7 | CCN(CCO)CCCOc1ccc2c(Nc3cc(CC(=O)Nc4cccc(F)c4)[nH]n3)ncnc2c1 | 9.18 | 11.6 |  | 90.4 | 15.3 | inactive | 0.0833 µM (active) | 0.059 µM (active) |  |  | 0.166 µM (active) |  |  |  |  | 
8 | CC(=O)Nc1cccc(-n2c(=O)n(C3CC3)c(=O)c3c(Nc4ccc(I)cc4F)n(C)c(=O)c(C)c32)c1 | 5.62 | 6.3 | 9.44 | 11.2 | 7.97 | inactive |  | 23.5 µM (active) | 2.56 |  |  |  | -0.298 | inactive | inactive | 
9 | CNC(=O)[C@H](CC1=CN=C2C=CCC=C12)NC(=O)[C@@H](CC(=O)NO)CC(C)C | 22 | 47.4 | 26.7 | 31.3 | 8.09 | inactive |  | inactive | 18.7 |  |  |  |  | inactive |  | 
10 | CN1CCc2c(n(Cc3ccc(C(=O)NO)cc3)c3ccccc23)C1 | 5.97 | 11.6 | 9.26 | 17.7 | 3.16 |  | 16.6 µM (active) | 13.2 µM (active) | 4.11 | 14.8 µM (active) | 18.7 µM (active) |  |  | inactive |  | 
11 | Oc1ccc(C=Cc2cc(O)cc(O)c2)cc1 | 49.1 | 96.9 | 40.6 | 240 | 39.4 | 11.8 µM (active) |  | 18.7 µM (active) | 13 |  |  |  |  |  |  | 
12 | FC(F)(F)c1ccc(C=Cc2nc(COc3ccc(CCCCn4ccnn4)cc3)co2)cc1 | 77.3 | 85.5 | 62.6 | 102 | 17.8 | inactive | 0.743 µM (active) | 0.0332 µM (active) |  | 0.059 µM (active) |  |  |  |  |  | 
13 | COc1cc2ncn(-c3cc(OCc4ccccc4S(C)(=O)=O)c(C#N)s3)c2cc1OC | 76.2 | 103 | 75.9 | 146 | 95.9 | inactive | inactive |  | 90.8 | 16.6 µM (active) | 3.32 µM (active) |  |  |  |  | 
14 | CC1=C(CC(=O)O)c2cc(F)ccc2C1=Cc1ccc(S(C)=O)cc1 (stereo not drawn) | 79.1 | 91.5 | 64.2 | 6.5 | 7.86 | inactive |  | 1.48 µM (active) | 52.4 |  | 1.32 µM (active) |  |  |  |  | 
15 | C[C@@H]1C[C@H]2[C@@H]3CCC4=CC(=O)C=C[C@]4(C)[C@@]3(F)[C@@H](O)C[C@]2(C)[C@@]1(O)C(=O)CO | 55.8 | 90.6 | 60.4 | 184 | 55.5 | inactive | inactive | inactive | 9.35 | inactive | inactive |  |  |  |  | 
16 | NC(=O)c1noc([C@H](CCCC2CCCCC2)CC(=O)NO)n1 | 33.9 | 125 | 30.9 | 20 | 7.18 | inactive | 18.7 µM (active) |  | 48.3 |  | 26.4 µM (active) |  |  |  |  | 
17 | O=C(NC[C@H](O)CO)c1ccncc1Nc1ccc(I)cc1F | 60.9 | 101 | 56.7 | 5.6 | 12.1 | inactive |  |  | 54.8 |  |  |  |  |  |  | inactive
18 | CC(C)c1onc(-c2c(Cl)cccc2Cl)c1COc1ccc(C=Cc2cccc(C(=O)O)c2)c(Cl)c1 | 60.6 | 94.1 | 53.3 | 76.8 | 107 | inactive | inactive |  |  | inactive | 18.7 µM (active) |  |  |  |  | 
19 | NS(=O)(=O)c1ccc(Nc2nc(OCC3CCCCC3)c3[nH]cnc3n2)cc1 | 17.4 | 13.9 | 24.8 | 12 | 9.86 | inactive |  | 16.6 µM (active) |  | 5.9 µM (active) |  |  |  |  |  | 
20 | Nc1ccn([C@@H]2O[C@H](CO)[C@@H](O)[C@H]2O)c(=O)n1 | 89.8 | 97.8 | 117 | 86.2 | 11.3 |  | 0.0935 µM (active) |  |  |  | 0.0332 µM (active) |  |  |  |  | 
